Shown are actives, neighbours in structure and some others; about 3.6% of the full set was active somewhere.
CRFR2-BP antag = antagonists of CRF-BP/CRF-R2 complex, primary screen, cell-based, HEK293, calcium dye fluorescence, uHTS. CRF-induced calcium fluorescence. inhibition, % at 11.8 µM. hit rate 0.59% among 350,000;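 active = inhibition of the ligand-induced calcium signal above about 50% at the single tested concentration, limit read from the data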
CendR NRP1 mod = modulators of CendR peptide binding to NRP-1, primary screen, biochemical, fluorescence polarization, uHTS | Neuropilin-1 (Homo sapiens), O14786 | FAM-RPARPAR peptide binding to NRP-1 | inhibition, % at 25 µM | hit rate 0.85% among 360,000 | AID 602438, 2012;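 active = inhibition or corrected inhibition above about 18%, plus a signal ratio from 0.5 to 1.5, limit read from the data, passing the limit was not always enough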
Myeloid diff MLP = induction of myeloid progenitor differentiation, primary screen, cell-based, flow cytometry, MLPCN library; ER-HoxA9 myeloid progenitors, lysozyme-GFP differentiation; calls only at 10 µM; hit rate 1% among 360,000; AID 624256, 2012;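 active = normalized GFP-positive differentiation at or above the plate's own cutoff, the solvent-only control mean plus 3 SD; inconclusive = no clear call, values can overlap the other calls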;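 also: cells exposed to compound for four days before flow analysis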
NadD block = inhibitors of S. aureus NadD, primary screen, biochemical, colorimetric, uHTS; Nicotinate-nucleotide adenylyltransferase NadD (Staphylococcus aureus N315); purified NadD enzyme, colorimetric absorbance read-out; inhibition, % at 20 µM; hit rate 0.78% among 360,000; AID 602399, 2012; in the data active = inhibition above about 26%
FAS TE block = FAS thioesterase domain inhibitors, primary screen, biochemical, fluorescence intensity, uHTS; Fatty acid synthase (Homo sapiens), P49327; recombinant FAS-TE, OMFH fluorogenic substrate, fluorescence endpoint; inhibition, % at 15 µM; hit rate 0.67% among 360,000; AID 602261, 2012;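 active = compounds whose normalised, plate-corrected inhibition of enzyme fluorescence in the single-dose primary screen is 50% or more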
Myeloid diff CP1 = inducers of myeloid progenitor differentiation, confirmation, cell-based, GFP/Mac1 flow cytometry, cherry pick 01. shares compounds with Myeloid diff MLP. ER-HoxA9 myeloid progenitors, GFP/Mac1 double-positive flow. calls only. hit rate 2% among 2,300. AID 651706, 2012;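 active = share of green or green-and-red cells above 9 and 9% in run 1 or 4 and 3% in run 2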
GFP autofluor = flagged as fluorescent in myeloid differentiation counter-screen. shares compounds with Myeloid diff MLP. ER-HoxA9 myeloid progenitors, no estrogen, GFP autofluorescence flow cytometry; vehicle wells 0%, positive control 100%. fluorescence response, % (concentration not given with the values). hit rate 7.4% among 2,300. AID 651707;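 active = over 5% cells positive for green fluorescent reporter, or over 2% positive for both it and APC stain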
Large screens that a line does not name were inactive (follow-up assays come after a bar, where shown).

CC1CN(C(=O)CN2C(=O)NC3(CCCCCC3)C2=O)CC(C)O1 (stereo not given)	none
COC(=O)C[C@H]1c2cc(C(F)(F)F)ccc2S(=O)(=O)N1Cc1ccc(OC)cc1	none
CCCCN(CCCC)C(=O)CSc1nnc2n(C)c(=O)c3c4c(sc3n12)CCCC4	none (no result: Myeloid diff MLP)
Cc1ccc(Cl)cc1NC(=O)COC(=O)CCN1C(=O)C2CC=CCC2C1=O (stereo not given)	none
N#Cc1nn(-c2ccccc2)nc1N1CCCCC1	Myeloid diff MLP active | Myeloid diff CP1 inactive | GFP autofluor inactive
Cc1cccc(Nc2ncccc2C(=O)NCc2cccs2)c1C	none | Myeloid diff CP1 inactive | GFP autofluor inactive
O=[N+]([O-])c1cccc(-c2nc(-c3ccncc3)no2)c1	Myeloid diff MLP active | Myeloid diff CP1 inactive | GFP autofluor inactive
NC(=O)CC(NC(=O)Cc1ccc(Cl)cc1)c1ccc(NC2CCCCC2)c([N+](=O)[O-])c1 (stereo not given)	none | Myeloid diff CP1 inactive | GFP autofluor inactive
Cc1ccc(S(=O)(=O)N2CCC(=O)N(CCOC(=O)Nc3cc(C)cc(C)c3)CC2)cc1	none
COc1ccc(C=Nc2ccc3[nH]ncc3c2)c(O)c1	none
c1ccc2nc(-c3ccc(N4CCOCC4)cc3)ccc2c1	none
Cc1cc(C)nc(NC(=S)Nc2ccc(Br)cc2Cl)c1	none
CC(=O)OC[C@@H]1CN(Cc2ccccc2)C[C@H](n2cnc3c(N(C)C(C)C)ncnc32)O1	none (no result: CRFR2-BP antag)
CCOCCn1c(CN2CCc3ccccc3C2)nc2c1c(=O)n(C)c(=O)n2C	none
O=C1OCCN1C(=O)[C@H]1[C@H](c2ccccc2)C(c2cccc(Cl)c2)=NN1c1ccc(Br)cc1	none
O=C(NCc1cccc(Cl)c1)c1ccc(CS(=O)Cc2ccccc2Cl)o1 (stereo not given)	none
CCN(CC)C(=O)CSc1nnc([C@@H](NC(=O)OC(C)(C)C)C(C)C)o1	none | Myeloid diff CP1 inactive | GFP autofluor inactive
Cc1ccc(O)c(NC(=O)c2cc(-c3ccccc3)on2)c1	Myeloid diff MLP active | Myeloid diff CP1 inactive | GFP autofluor inactive
O=C(CN1CCOCC1)N/N=C/c1ccc(-c2cccc(Cl)c2Cl)o1	none
COc1ccc(Br)c(C(=O)Nc2cccc(S(=O)(=O)N3CCOCC3)c2)c1	none
CCCNC(=O)c1cc(C2CCCCN2C(=O)c2ccccc2)on1 (stereo not given)	none (no result: CRFR2-BP antag)
CCC/C=C1/CCCOC(C(=O)NCc2ccc(C)o2)(C(F)(F)F)C1 (stereo not given)	Myeloid diff MLP active | Myeloid diff CP1 inactive | GFP autofluor inactive
O=C(Nc1ccc(N2CCOCC2)cc1)c1ccc([N+](=O)[O-])o1	Myeloid diff MLP active | Myeloid diff CP1 inactive | GFP autofluor inactive
COc1cccc(C2=Cc3ccc(F)cc3C(CC(C)=O)N2c2ccc(C#CC3(O)CCCCC3)cc2)c1 (stereo not given)	none (no result: CRFR2-BP antag)
COc1cc(F)ccc1-c1cc(C(=O)NCc2cc(C(F)(F)F)cc(C(F)(F)F)c2)[nH]n1	none (no result: CRFR2-BP antag)
COc1ccccc1CCNC(=O)c1ccoc1C	Myeloid diff MLP active | Myeloid diff CP1 inactive | GFP autofluor inactive
CN(C)c1ccc(CNCc2cccnc2)cc1	none | Myeloid diff CP1 inactive | GFP autofluor inactive
COc1ncccc1-c1cc2nc(NCCNC(C)=O)n(C)c(=O)c2s1	none (no result: CRFR2-BP antag)
NNC(=O)c1ccc(CSc2cccc3cccnc23)cc1	none | Myeloid diff CP1 inactive | GFP autofluor inactive
COC1CCN(C(=O)c2ccc3oc(C(C)C)nc3c2)CC1	none
Cc1ccccc1NS(=O)(=O)c1ccc(OCC(=O)N2CCCCC2)cc1	Myeloid diff MLP active | Myeloid diff CP1 inactive | GFP autofluor inactive
COc1cc(/C=C2\SC(=Nc3ccc(O)cc3)NC2=O)cc(OC)c1OC	none (no result: CendR NRP1 mod, Myeloid diff MLP, NadD block, FAS TE block)
COc1ccc(NC(=O)CN(C)C(=O)c2cc(C)on2)cc1	none
O=C(NCc1ccc(Cl)s1)C1CCC(=O)N(CCc2ccccn2)C1 (stereo not given)	none
COc1cccc(CNC(=O)C(CCSC)NS(=O)(=O)c2ccc3c(c2)oc(=O)n3C)c1 (stereo not given)	none | Myeloid diff CP1 inactive | GFP autofluor 5.8
Cc1c(C(=O)N2CCN(c3ccccc3)CC2)sc2ncnc(N3CCN(c4ccccn4)CC3)c12	Myeloid diff MLP active | Myeloid diff CP1 inactive | GFP autofluor inactive
O=C(NCCc1c[nH]c2ccccc12)/C(=C\c1cccnc1)NC(=O)c1ccccc1Br	Myeloid diff MLP active | Myeloid diff CP1 inactive | GFP autofluor inactive
NC(=O)c1ccsc1NC(=O)CSc1n[nH]c(N)n1	none
Cc1ccc(-c2noc(-c3ccccc3C(=O)N3CCCC3)n2)cc1	none
O=C(O)C1CCCCC1C(=O)Nc1cccc(C(=O)N2CCCCC2)c1 (stereo not given)	Myeloid diff MLP active | Myeloid diff CP1 inactive | GFP autofluor inactive
CCCCCCCNc1cccc(C)c1	none | Myeloid diff CP1 inactive | GFP autofluor inactive
C[n+]1c2n(c3ccccc31)N=C(c1cc(C(C)(C)C)c(O)c(C(C)(C)C)c1)CS2	Myeloid diff MLP active | Myeloid diff CP1 inactive | GFP autofluor inactive
CSc1nc(N)c2c(C)c(C)sc2n1	none | Myeloid diff CP1 inactive | GFP autofluor inactive
CC(C)(C)[C@H]1COC(=O)[C@H](NC(=O)OCC2c3ccccc3-c3ccccc32)C/C=C\C[C@@H](CC(=O)N[C@H](CO)Cc2ccccc2)C(=O)N1	none
COc1ccccc1Nc1nc2c(C)cccc2cc1C#N	none
CC(=O)Nc1ccc(NC(=O)C(C)O/N=C/c2cccc([N+](=O)[O-])c2)cc1 (stereo not given)	none | Myeloid diff CP1 inactive | GFP autofluor inactive
COc1ccc(CN(C(=O)c2ccco2)c2ccc(C)c(C)c2)cc1	Myeloid diff MLP active | Myeloid diff CP1 inactive | GFP autofluor inactive
Cc1ccccc1-c1nnc(SC(C)C(=O)NC2CCCC2)o1 (stereo not given)	none
O=C(O)CSCC(=O)N(c1ccccc1)c1ccccc1	none
O=C(CCC(=O)N(CC(=O)NC1CCCCC1)c1ccc2c(c1)OCO2)Nc1ccccn1	none | Myeloid diff CP1 inactive | GFP autofluor inactive
COc1ccc(-c2sc(C(=O)c3ccc(Cl)cc3Cl)cc2CC(=O)O)cc1	Myeloid diff MLP active | Myeloid diff CP1 inactive | GFP autofluor inactive
CCN(CC)C(=O)CSC(Nc1ccc(F)cc1)=C(C#N)C#N	none
CC(=O)Nc1ccc(OCC(O)Cn2c3ccccc3c3ccccc32)c(C)c1 (stereo not given)	none
O=C(/C=C/c1cccc(F)c1)Nc1cc(S(=O)(=O)N2CCOCC2)ccc1Cl	none | Myeloid diff CP1 inactive | GFP autofluor inactive

Assay outcomes: PubChem, several laboratories
